Screen size: about 300,000 compounds; about 1,200 (0.4%) were called active. Not shown: some 3% with an inconclusive outcome. Calls follow the shape of the dose curve; as a rule, active = well fitted inhibition curve with a large enough effect; inconclusive = small, poorly fitted or top-dose-only effect, or another doubt; inactive = no such curve, though single readings can be large or run the other way. What follows is part of a selection rich in actives, with near analogues and random picks from the rest. Entries that show only a call come without a potency.
Biological target: Lysosomal alpha-glucosidase (Homo sapiens) (UniProt P10253)
Test: qHTS Assay for Inhibitors and Activators of Human alpha-Glucosidase Cleavage of Glycogen;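 also: the screen sought inhibitors and activators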
Settings: recombinant GAA, glycogen substrate, Amplex Red glucose oxidase fluorescence; series mostly up to 76.3 µM
Text: NIH Chemical Genomics Center [NCGC] NIH Molecular Libraries Probe Production Centers Network [MLPCN] MLPCN Grant: R03 MH084841-01 Assay Submitter (PI): Wei Zheng NCGC Assay Overview: Alpha-glucosidase is responsible for the hydrolysis of terminal, non-reducing 1,4-linked alpha-D-glucose residues, which releases alpha-D-glucose. It is a lysosomal hydrolase that is required for the degradation of a small percentage (1-3%) of cellular glycogen in humans. Deficiency of this enzyme results in glycogen-storage disease type II (GSDII), also referred to as Pompe disease, an autosomal recessive disorder. Structurally normal glycogen is accumulated in the lysosomes and cytoplasm in affected patients, primarily in muscle tissues. Excessive glycogen storage within lysosomes may interrupt normal functioning of other organelles and leads to cellular injury. In turn, this leads to enlargement and dysfunction of the entire organ involved (eg: cardiomyopathy and muscle weakness). It has been reported that the improper folding and trafficking of alpha-glucosidase resulting from genetic mutations may account for a significant number of Pompe patients. […] We optimized this alpha-glucosidase assay in 1536-well plate format for identification of novel small molecule inhibitors or activators with structures other than the sugar analogs in order to develop new pharmacological chaperones. Previous assays of alpha-Glucosidase have utilized a non-natural fluorescent substrate to probe enzyme activity. The present assay measures enzyme activity on glycogen using a coupled-assay system to glucose oxidase.
NCGC Assay Protocol Summary: This is an enzyme assay using glycogen from bovine liver (Sigma catalog #: G0885) as the substrate and recombinant human alpha-glucosidase as the enzyme preparation. Upon hydrolysis of the substrate, the glucose product can be detected using the Amplex Red Glucose Oxidase Assay Kit (Invitrogen catalog #: A22189). The product of this reaction can be read with a fluorescence plate reader with an excitation at 573 nm and an emission at 610 nm. Data were normalized to the controls for basal activity (without enzyme) and 100% activity (with enzyme). The AC50 values were determined from concentration-response data modeled with the standard Hill equation. Assay buffer for enzyme reaction: 50 mM citric acid (titrated with potassium phosphate to pH 5.0), 0.01% Tween-20 (pH 5.0 is an optimal condition for this enzyme assay) Assay buffer for Amplex Red reaction: Tris-HCl, pH 7.5 1536-well assay protocol for the alpha-glucosidase assay: (1) Add 2 ul/well alpha-glucosidase enzyme solution (4 nM final) (2) Add 23 nL compounds in DMSO solution. The final titration was 0.7 nM to 77 uM. (3) Add 1 ul of glycogen substrate solution (30 ug) (4) Incubate at 37 C for 40 min (5) Add 2 ul tris-HCl buffer with Amplex Red reagents (6) Incubate 45 min at room temperature. (7) Detect the assay plate in a ViewLux plate reader (PerkinElmer) with Ex=573 nm and Em=610nm. Keywords: Alpha-glucosidase, Pompe Disease, pharmacological chaperone, chaperone therapy, high throughput screening, alpha-glucosidase inhibitor, MLSMR, MLSCN, NIH Roadmap, qHTS and NCGC
Potency is read from the fitted curve at half-maximal effect.

| Compound | Potency |
| --- | --- |
| Cc1nc2nc(NCc3cccc(Br)c3)[nH]n2c(=O)c1Cc1ccccc1 | inactive |
| COc1ccc(CNC(=O)c2cc3c(-c4ccccc4F)nn(C)c3s2)c(OC)c1 | inactive |
| CC(=O)Nc1ccc(NC(=O)CCCc2nc(-c3ccc(C(C)(C)C)cc3)no2)cc1 | inactive |
| COc1cc2ccccc2cc1C(=O)Nc1ccc(N2CCOCC2)cc1 | inactive |
| Cn1c(SCC(=O)N/N=C/c2ccc(O)c(O)c2)nc2ccccc21 | 8.91 µM (active) |
| COc1ccc2c(c1)C(C)=CC(C)(C)N2C(=O)CNCc1ccc2c(c1)OCO2 | inactive |
| CCN(CC)S(=O)(=O)c1cc([N+](=O)[O-])ccc1N=Nc1c(O)n(C)c2ccccc12 | inactive |
| O=C1CC(=O)Nc2cc(S(=O)(=O)N3CCN(c4cccc(C(F)(F)F)c4)CC3)ccc2N1 | inactive |
| O=C(CCl)NNc1cccc(Cl)n1 | 20 µM (active) |
| O=C(Cn1nc(C(F)(F)F)c2c1CCCC2)Nc1ccc(Cl)cc1 | inactive |
| Oc1ccc(Br)cc1/C=N/Nc1ccccn1 | inactive |
| COc1ccccc1C(=O)NCCn1cc(SCc2ccccc2Cl)c2ccccc21 | inactive |
| COc1ccc(N2CCN(S(=O)(=O)c3ccc4c(c3)CC(=O)N4)CC2)cc1 | 59.8 µM (active) |
| CCc1ccc(C(=O)CC2(O)C(=O)N(CCc3ccccc3)c3ccc(Br)cc32)cc1 (stereo not given) | inactive |
| O=C(CN1C(=O)COc2ccc(Cl)cc21)Nc1ccc(N2CCOCC2)cc1 | inactive |
| COc1ccc(N2CCN(S(=O)(=O)c3ccc4c(c3)NC(=O)C(C)C(=O)N4)CC2)cc1 (stereo not given) | inactive |
| COc1ccc(C)cc1Nc1nc(-c2c(C)[nH]c3ccccc23)cs1 | inactive |
| O=C(NNS(=O)(=O)c1ccccc1C(F)(F)F)c1cc2ncc(C(F)(F)F)cc2s1 | 28.2 µM (active) |
| O=C(CSC1=Nc2ccccc2C2=NC(CC(=O)NCc3ccco3)C(=O)N12)NCc1ccco1 (stereo not given) | inactive |
| CCc1ccc(NC(=O)Cn2c(=O)n(CCC(=O)NCc3ccc4c(c3)OCO4)c(=O)c3ccccc32)cc1 | inactive |
| Cc1ccc(CSc2nc3cccnc3n2Cc2ccc(C(=O)NC3CC3)cc2)cc1 | inactive |
| CCN(C(=O)CSc1nnc(C)n2c1cc1occc12)c1ccccc1 | inactive |
| Cc1cc(Nc2ccccc2)n(C(=O)c2ccc(N)cc2)n1 | inactive |
| CC(=O)Oc1cccc(N2C(=O)C3CC=C(Cl)CC3C2=O)c1 (stereo not given) | inactive |
| O=C(O)c1[nH]c2ccccc2c1C(c1cccc(O)c1)c1c(C(=O)O)[nH]c2ccccc12 | inactive |
| O=[N+]([O-])c1ccc(N/N=C/c2ccccc2)cc1 | inactive |
| CCOc1ccc2nc(N3CCCC(C(=O)Nc4cc(C)ccc4C)C3)sc2c1 (stereo not given) | inactive |

| Compound | Potency |
| --- | --- |
| CCOC(=O)c1c(NC(=S)NC)sc2c1CCCC2 | inactive |
| CC(NC(=O)CCc1cn(Cc2ccccc2Cl)c2ccccc12)c1ccccc1 (stereo not given) | inactive |
| COc1cccc2c(N/N=C/c3ccco3)cc(C)nc12 | 8.84 µM (active) |
| O=[N+]([O-])c1ccc(N2CCN(c3ccc(O)cc3)CC2)c(Cl)c1 | 10 µM (active) |
| CC(=O)Oc1cccc(N2C(=O)CC(Nc3ccc(N4CCOCC4)cc3)C2=O)c1 (stereo not given) | 35.5 µM (active) |
| O=C(Cc1c(Cl)cccc1Cl)NC1CC1 | inactive |
| Cc1cccc(NC(=O)N2CCC(CN3CCc4ccccc4C3)CC2)c1C | inactive |
| CC(C)S(=O)(=O)c1oc(-c2ccc(F)cc2)nc1S(=O)(=O)c1ccc(F)cc1 | inactive |
| COC(=O)c1sccc1NC(=S)Nc1ccc(C)cc1 | inactive |
| Cc1c(C)c(C)c2[nH]c(=S)[nH]c2c1C | inactive |
| COc1ccc(-c2noc(CSc3nc4ccc(C)cc4[nH]3)n2)cc1 | inactive |
| c1cnn(-c2cc(N3CCOCC3)ncn2)c1 | inactive |
| Cc1cc(C)c2c(-n3cccc3)c(NC(=O)OCc3ccccc3)sc2n1 | inactive |
| COc1ccc2c(c1)C(C)=CC(C)(C)N2C(=O)Nc1ccccc1 | 35.5 µM (active) |
| CCCOc1cccc(C(=O)Nc2cccc(NC(=O)c3ccc(C(C)(C)C)cc3)c2)c1 | inactive |
| COc1ccccc1CNC(=O)CCn1c(=O)c2ccccc2n(CC(=O)Nc2cccc(Cl)c2)c1=O | inactive |
| COc1ccccc1C(=O)Nc1c(C(=O)N(C)Cc2ccccc2)sc2nc(C)c(Cl)c(C)c12 | inactive |
| O=C(CN1CCN(c2ccc(O)cc2)CC1)Nc1ccc(-c2ccccc2)cc1 | 10 µM (active) |
| CCn1c(SCC(=O)N/N=C/c2ccncc2)nc2ccccc21 | inactive |
| CN(C(=O)CSc1nc2ccc(NC(=O)COc3ccccc3)cc2s1)c1ccccc1 | inactive |
| Cc1ccc(/C=N/NC(=O)CSc2nc3ccccc3o2)cc1 | inactive |
| Cn1cnc([N+](=O)[O-])c1Sc1n[nH]c(N)n1 | inactive |
| CCN(CC)S(=O)(=O)c1cc([N+](=O)[O-])ccc1NNC(=O)Nc1ccccc1 | 28.2 µM (active) |
| COc1ccc(N2CCN(c3ccc([N+](=O)[O-])cc3Cl)CC2)cc1 | inactive |
| COc1cc(Nc2nc(-c3ccc(OC)c(OC)c3)nc3ccccc23)cc(OC)c1 | inactive |
| O=[N+]([O-])c1cc(-c2nc(-c3ccccc3)no2)ccc1NCc1ccco1 | inactive |
| COc1ccccc1C1=Nc2cccc3cccc(c23)N1 | 17.6 µM (active) |

| Compound | Potency |
| --- | --- |
| Cc1cccc(NC(=O)c2cc3c(C)nn(-c4ccccc4)c3s2)c1 | inactive |
| OCCN(Cc1ccccc1)Cc1ccc(Cl)cc1 | inactive |
| Cc1ccc(C(=O)NNC(=O)c2cccs2)cc1 | inactive |
| Cc1ccsc1CN(C(=O)c1oc2ccc(Br)cc2c1C)C1CCS(=O)(=O)C1 (stereo not given) | inactive |
| Cc1ccc(Nc2c(-c3ccc(C)s3)nc3ccccn23)cc1 | inactive |
| Cc1ccc(NC(=O)c2nc(S(=O)(=O)Cc3cccc(C)c3)ncc2Cl)cc1 | inactive |
| CCCS(=O)(=O)Nc1c(C(=O)O)[nH]c2ccccc12 | 3.55 µM (active) |
| O=C(Nc1ccccc1)Nc1ccc(C(F)(F)F)cn1 | inactive |
| O=C(c1ccc(C(F)(F)F)cc1)N1CCC(c2nc(-c3ccc(S(=O)(=O)N4CCCC4)cc3)no2)CC1 | inactive |
| CCC(O)CNc1nc(-n2nc(C)cc2C)nc2sc3c(c12)CC(C)(C)OC3 (stereo not given) | inactive |
| COC(=O)Nc1sc2nc(C)cc(C)c2c1-n1cccc1 | inactive |
| O=C(CCc1ccccc1)NNc1ccc(F)cc1 | 20 µM (active) |
| CCc1ccc(NC(=O)C2CCCN2S(=O)(=O)c2ccc3nc(-c4ccccc4)[nH]c3c2)cc1 (stereo not given) | inactive |
| CCn1c2ccccc2c2cc(NC(=S)N3CCOCC3)ccc21 | 12.5 µM (active) |
| CC(=O)Nc1ccc(S(=O)(=O)NNC(=O)CCc2ccccc2)cc1 | inactive |
| CCn1cc(C(=O)NCCc2ccccc2)c(=O)c2cc(S(=O)(=O)N3CCCCCC3)ccc21 | inactive |
| Cc1ccccc1-c1nc(CS(=O)(=O)CC(=O)Nc2cc(Cl)cc(Cl)c2)c(C)o1 | inactive |
| N#CCCn1ncc2ccccc21 | inactive |
| O=C(COC(=O)c1ccccc1C(=O)N1CCN(c2ccccc2)CC1)NCc1ccccc1 | inactive |
| Nc1ccc(Nc2ccccc2)cc1 | inactive |
| CCN(CC)S(=O)(=O)c1ccc(N2CCOCC2)c(C(=O)O)c1 | inactive |
| CCC1CCCCN1S(=O)(=O)c1ccc(NC(=O)c2cc(=O)c3ccccc3o2)cc1 (stereo not given) | inactive |
| Fc1ccccc1N=C1Nc2cccc3cccc1c23 | inactive |
| CCCS(=O)(=O)c1c(Nc2ccccc2C)sc(C(=O)c2ccccc2)c1N | inactive |
| Cc1cc(Nc2ccccc2)n(CCC#N)n1 | 19.8 µM (active) |
| CCc1ccc(NC(=O)c2sc3nc4c(cc3c2N)CN(CC)CC4)cc1 | inactive |
| Oc1ccc(N2CCN(C(=S)NCc3ccccc3)CC2)cc1 | 3.16 µM (active) |

| Compound | Potency |
| --- | --- |
| COc1ccc(N2CCN(c3cc(C)nc4nncn34)CC2)cc1 | inactive |
| CC1=CC(C)(C)N(C(=O)CSc2nnc(-c3ccccc3)o2)c2ccc(C)cc21 | inactive |
| CCC(C)NC(=O)C1c2ccccc2Oc2ccccc21 (stereo not given) | inactive |
| COc1ccc(S(=O)(=O)c2cn(C)c3cc(N4CCCCC4)c(F)cc3c2=O)cc1 | inactive |
| COc1ccc(OC)c(Nc2nc(-c3ccc(O)c(O)c3)cs2)c1 | 28.2 µM (active) |
| CN1C(=O)c2cccc3c(N)ccc(c23)C1=O | inactive |
| CCCC(=O)Nc1c(O)c2ccccc2[nH]c1=O | inactive |
| CCC(C)NC(=O)CSC1=Nc2ccccc2C2=NC(CCC(=O)NCc3ccco3)C(=O)N12 (stereo not given) | inactive |
| CNC(=S)Nc1ccc([N+](=O)[O-])cc1 | inactive |
| CC(CC(=O)N1CCN(c2ccccc2)CC1)c1ccccc1 (stereo not given) | inactive |
| COc1ccc(S(=O)(=O)Nc2cc3c(C(=O)OC(C)C)c(C)oc3c3ccccc23)cc1 | inactive |
| COc1cc(Cl)c(NC(=O)CC(C)S(=O)(=O)c2cc3c(cc2C)NC(=O)CO3)c(OC)c1 (stereo not given) | inactive |
| COc1cccc(-c2nc(CS(=O)(=O)CC(=O)N3CCN(c4cc(C)ccc4C)CC3)c(C)o2)c1 | inactive |
| CCOc1ccc(CNC(=O)C2CCN(c3nnc(-n4cccc4CNc4ccc(C)cc4)s3)CC2)cc1OC | 31.6 µM (active) |
| CCOc1ccc(C2CC(=O)c3c([nH]c(C(=O)OCc4ccccc4)c3C)C2)cc1 (stereo not given) | inactive |
| Cc1cc(NC(=O)C2CCC(CNS(=O)(=O)c3ccc(Br)s3)CC2)ccc1Br (stereo not given) | inactive |
| O=C(CSCc1cnn(-c2ccccc2)c1-n1cccc1)NCc1ccccc1Br | inactive |
| COc1cccc(CC(=O)Nc2nc(-c3ccc(OC)c(OC)c3)cs2)c1 | inactive |
| O=C(N/N=C/c1ccc(O)c(O)c1)C1c2ccccc2Oc2ccccc21 | 14.1 µM (active) |
| COC(=O)c1cc(NC(=O)c2ccco2)ccc1N1CCOCC1 | inactive |
| Cc1ccc(NNC(=O)c2cccs2)cc1Cl | 14.1 µM (active) |
| Nc1ccc(-c2sc(N)nc2-c2ccccc2)cc1 | 14 µM (active) |
| O=C(Nc1cc(N2CCOCC2)ncn1)NC1(C(F)(F)F)Oc2ccc(Cl)cc2O1 (stereo not given) | 11.1 µM (active) |
| CCOC(=O)c1oc2ccc(S(=O)(=O)n3nc(-c4ccccc4OC)cc3N)cc2c1C | inactive |
